Giardia kill: kills Giardia lamblia | Giardia lamblia trophozoite viability | activity change, % at 7.66 µM, hits read low | hit rate 0.15% among 340,000 | AID 540267; in the data active = activity change below about -80%; inconclusive = between about -30% and that limit;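 also: parasites exposed to compound for two days anaerobically before the ATP read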
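Luminescent ATP signal served as the viability read-out, measured 15-30 min after adding ATP detection reagent to trophozoites that had been incubated with compounds for 48 hrs at 37 deg C anaerobically at 100 cells/well.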
IL1B secr inh: blocks inflammasome-driven IL-1 beta release | THP-1 LPS/ATP IL-1B secretion, AlphaLISA, 16 h; hits give low values | activity change, % at 57.5 µM | hit rate 4.7% among 360,000; in the data active = activity change below about -50%; inconclusive = mostly about -30% to -49%
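Secreted IL-1B measured by AlphaLISA bead assay after 16 h compound exposure of THP-1 cells; compounds (final up to 57.5 uM) added 1 h before LPS (250 ng/mL) and ATP (1.25 mM) stimulation; lower signal means less secretion.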
DT40 TDP1 no CPT: qHTS for Inhibitors of human tyrosyl-DNA phosphodiesterase 1 (TDP1): qHTS in cells in absence of CPT; Potency, µM (series often up to 46.2 µM), inactives show at the highest dose activity change, negative = growth inhibition, actives largely listed as inhibitors; hit rate 15% among 420,000; AID 686978, 2013; DT40 Tdp1-/- hTDP1 cells, no CPT, ATP luminescence, 48 h; also: potency is read from the fitted curve at half-maximal effect; nearly all actives have a fitted effect of over 55% in size
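Chicken DT40 Tdp1-/- cells complemented with human TDP1, screened without camptothecin (DMSO vehicle only), 400 cells/well. Compounds pin-transferred, cells incubated at 37 °C for at least 48 hr. Growth read as ATP-dependent luminescence (CellTiter-Glo, 30 min at RT).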
DT40 TDP1 CPT: DT40-hTDP1 cell growth loss with CPT. chicken DT40 Tdp1-/-;hTDP1 cells + 20 nM CPT, ATP luminescence, 48 h. Potency, µM (highest dose often 46.2 µM), for the others: at the highest dose activity change, negative = growth inhibition, actives largely listed as inhibitors. hit rate 12% among 420,000. AID 686979; also: potency is read from the fitted curve at half-maximal effect; nearly all actives have a fitted effect of over 55% in size
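Cell growth measured by CellTiter-Glo luminescence after a minimum 48 h, 37 C compound exposure with 20 nM CPT in Tdp1-knockout DT40 cells stably expressing hTDP1, seeded 400/well; qHTS titration format.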
ELG1 repair inh: blocks ELG1-dependent DNA repair in HEK293T cells | HEK293T ELG1-luciferase reporter, luminescence, 16 h; DNA damage induced by 5-fluorouridine | Potency, µM (top dose mostly 46.1 µM), for inactives: at the highest dose activity change, negative = inhibition, most hits filed as inhibitors | hit rate 2.3% among 330,000 | AID 504467; also: potency is read from the fitted curve at half-maximal effect; nearly all actives have a fitted effect of over 55% in size
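In this reporter screen, reduction of luminescence relative to DMSO vehicle indicated activity. Compounds and 5-fluorouridine were added together to 2,000 cells per well, incubated for 16 hr at 37 °C, then developed with ONE-Glo.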
TDP1 inh: TDP1 (human) enzyme inhibition; Q9NUW8; recombinant TDP1, AlphaScreen DNA substrate cleavage; Potency, µM (top dose mostly 130 µM), inactives show top-dose activity change, negative = inhibition, usual class: inhibitors; hit rate 0.28% among 350,000; also: potency is read from the fitted curve at half-maximal effect; nearly all actives have a fitted effect of over 40% in size
Target sequence (Q9NUW8 whole entry, looked up): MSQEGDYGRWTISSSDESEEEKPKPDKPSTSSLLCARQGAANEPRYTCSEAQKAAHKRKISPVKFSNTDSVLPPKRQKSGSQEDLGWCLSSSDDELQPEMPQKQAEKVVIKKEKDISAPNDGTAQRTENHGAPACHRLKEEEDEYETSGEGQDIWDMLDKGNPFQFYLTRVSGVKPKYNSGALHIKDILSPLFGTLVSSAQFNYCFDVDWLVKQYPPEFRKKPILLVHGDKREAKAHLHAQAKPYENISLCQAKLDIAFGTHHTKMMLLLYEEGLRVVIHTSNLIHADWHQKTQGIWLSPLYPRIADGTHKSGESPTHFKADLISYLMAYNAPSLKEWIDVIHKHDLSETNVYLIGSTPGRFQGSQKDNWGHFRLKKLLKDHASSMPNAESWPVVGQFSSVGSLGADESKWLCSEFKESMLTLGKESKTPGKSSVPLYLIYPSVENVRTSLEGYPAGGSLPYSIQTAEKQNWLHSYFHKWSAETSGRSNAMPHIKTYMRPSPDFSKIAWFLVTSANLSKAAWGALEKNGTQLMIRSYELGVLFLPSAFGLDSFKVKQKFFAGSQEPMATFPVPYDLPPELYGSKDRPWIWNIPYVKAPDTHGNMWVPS
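Here, a 5' biotin and 3' phosphotyrosine-FITC DNA oligonucleotide reports Tdp1 activity: intact substrate bridges AlphaScreen beads, while cleavage leaves a 3' phosphate and drops signal. All incubations at room temperature.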
Numbers without * were called inactive; ? = inconclusive; nt = no result given; [ ] = dose if it differs, or a comment. Shown are actives, neighbours in structure and some others; about 19% of the full set was active somewhere. Unless noted, calls follow the shape of the dose curve; as a rule, active = well fitted curve in the direction sought with a large enough effect; inconclusive = small, poorly fitted or top-dose-only effect, or another doubt; inactive = no such curve, though single readings can be large; an effect the other way counts as inactive or inconclusive. % is scaled to controls: 0 for no effect and ±100 for the full control effect.

SMILES | Giardia kill | IL1B secr inh | DT40 TDP1 no CPT | DT40 TDP1 CPT | ELG1 repair inh | TDP1 inh
CCOc1ccc(NC(=O)Cn2cc(C(=O)c3ccco3)c3ccccc32)cc1 | -3.0 | 28.6 | ? | -27.8% | -6.8% | 1.1%
CCOc1ccc(CCNC(=O)COc2cccc(-n3cnnn3)c2)cc1OCC | -6.1 | 10.0 | ? | ? | -2.1% | 0.7%
COc1cccc(CC(=O)Nc2ccc3c(c2)OC2(CCCC2)O3)c1 | 10.6 | 0.0 | ? | 18.4µM* | ? | 3.9%
COc1ccc(CCNC(=O)c2cc(-c3ccccc3OC)on2)cc1OC | -10.7 | ? | 20.6µM* | ? | 16.4µM* | -1.0%
Cc1ccc(N(CC(=O)Nc2ccc(F)cc2F)S(=O)(=O)c2cccs2)cc1 | nt | nt | ? | -21.7% | nt | 2.3%
O=C1c2ccccc2C(=Nc2ccccc2)C1c1cccc(Br)c1 (centres undefined) | -12.2 | 54.4 | ? | 10.3µM* | 0.0% | 8.3%
C=CC[C@@H]1C=C[C@@H](O/N=C\C[C@@H]2C=C[C@H](OC(C)=O)[C@H](COC(C)=O)O2)[C@@H](CO)O1 | nt | nt | nt | nt | nt | 4.8%[21 µM]
Cc1ccc(S(=O)(=O)N2CCC(C(=O)NNC(=O)c3ccc(F)cc3)CC2)cc1 | 10.4 | -3.2 | -20.6% | -10.6% | 23.6% | 0.0%
Cc1nc2cc(-c3ccccc3)nn2c(C)c1CCC(=O)NC(C)c1ccc2c(c1)OCCO2 (centres undefined) | 1.3 | 9.1 | 18.4µM* | ? | -25.3% | 2.6%
CC(=O)c1ccc(NC(=S)NC(C)c2ccc(Cl)cc2Cl)cc1 (centres undefined) | -6.8 | -72.6* | 29.1µM* | ? | -12.1% | 6.0%
O=C(Nc1ccc(N2CCOCC2)cc1)c1ccc(Cl)c(S(=O)(=O)N2CCCC2)c1 | 8.6 | 35.1 | 20.6µM* | ? | ? | 1.8%
COc1ccc(NC(=O)C2Cc3c(-c4ccc(NC(C)=O)cc4)ccnc3O2)cc1 (centres undefined) | nt | -25.2 | 16.4µM* | ? | nt | nt
CCOc1ccccc1OCCCC(=O)N1CCN(S(=O)(=O)c2ccccc2C#N)CC1 | nt | -19.7 | ? | -15.9% | nt | nt
N=c1sccn1CC(=O)Nc1ccccc1Oc1ccccc1 | 21.8 | -28.9 | -10.2% | -0.8% | 13.6% | 5.1%
CSc1nc(NCc2ccco2)c2sc3nc(C(C)C)c4c(c3c2n1)CC(C)(C)OC4 | -15.8 | -17.3 | -22.3% | -10.8% | ? | 3.9%
CCOC(=O)[C@H]1[C@H]2COc3ccc(Cl)cc3[C@@H]2N2C(=O)CN(Cc3ccccc3)C(=O)[C@@]12C | 2.6 | -7.9 | 20.6µM* | ? | -13.2% | 1.1%
CC(=O)Nc1cccc(-c2ccnc3c2CC(C(=O)NCC2CC2)O3)c1 (centres undefined) | nt | 36.4 | ? | ? | nt | nt
N#CC1=C(N)NC(SCc2ccc(F)cc2)=C(C#N)C12CCCCC2 | -19.8 | -9.3 | 25.9µM* | 23.1µM* | ? | 6.6%
CC1Cc2cc(S(=O)(=O)NCCc3ccc(Cl)cc3)ccc2N1C(=O)C1CCC1 (centres undefined) | nt | nt | 18.4µM* | ? | nt | 5.0%
CCc1nnc(NC(=O)c2nc(Cl)ccc2Cl)s1 | -4.7 | -1.0 | 2.7% | -3.6% | 16.0% | 2.5%
COc1ccccc1C/C(N)=N/OC(=O)/C=C/c1ccccc1 | -2.1 | -56.5* | -3.8% | ? | 12.9% | 0.6%
COc1ccc(NC(=O)Cn2cc(S(=O)(=O)Cc3ccccc3)c3ccccc32)c(OC)c1 | -1.1 | 15.8 | 4.7% | 4.5% | 14.6µM* | 7.9%
CCCS(=O)(=O)c1ncc(Cl)c(C(=O)Nc2c(C(=O)Nc3ccccc3)oc3ccccc23)n1 | nt | nt | 2.59µM* | 2.06µM* | nt | 4.9%
OC(CN1CCN(c2ccccn2)CC1)Cn1c2ccccc2c2ccccc21 (centres undefined) | 11.6 | -5.0 | 8.2µM* | 14.6µM* | ? | 8.0%
COc1ccc(OC)c(NC(=O)CSC2=Nc3ccccc3C3=NC(CCC(=O)NCc4ccco4)C(=O)N23)c1 (centres undefined) | nt | nt | ? | ? | nt | 2.5%
SMILES | Giardia kill | IL1B secr inh | DT40 TDP1 no CPT | DT40 TDP1 CPT | ELG1 repair inh | TDP1 inh
CCOc1ncccc1C(=O)OCC(=O)Nc1cc(S(=O)(=O)N2CCOCC2)ccc1Cl | -9.3 | 11.7 | -12.7% | -24.3% | -20.2% | 5.5%
CO[C@H]1CN(C)C(=O)c2ccc(NC(=O)c3ccc4c(c3)OCO4)cc2OC[C@H](C)N(CC2CC2)C[C@@H]1C | nt | 33.2 | ? | ? | nt | nt
C[C@H](CO)N1C[C@H](C)[C@@H](CN(C)C(=O)NC2CCCCC2)Oc2c(NC(=O)CCC(F)(F)F)cccc2C1=O | -17.2 | -0.6 | -19.9% | ? | -6.5% | 0.4%
O=c1c2cc(C(F)(F)F)ccc2sn1-c1ccccc1 | nt | 2.1 | 5.17µM* | 5.17µM* | nt | nt
COc1ccc(-c2nn(-c3ccccc3)cc2CO)cc1 | 5.4 | -26.8 | ? | -23.8% | ? | 2.3%
COCCNc1nc(-c2cc(C)c(C)cc2C)cs1 | -8.6 | 4.7 | ? | ? | ? | 2.6%
CCOC(=O)C1=C(C)NC2=C(C(=O)C(C(=O)OCC)C(c3ccco3)C2)C1c1ccccc1C (centres undefined) | nt | nt | 22.4µM* | 20µM* | nt | nt
O=C(Nc1ncc(Cc2cccc(Cl)c2)s1)C1=NCCN1 | 13.6 | -4.4 | ? | 16.4µM* | 18.6% | 3.8%
CCOC(=O)c1ccc(NC(=O)C(Cc2ccccc2)NS(=O)(=O)c2ccc(Br)s2)cc1 (centres undefined) | nt | nt | 2.5% | 1.8% | nt | 2.5%
Cc1ccc(CNC(=O)C2CC(c3ccc(C(F)(F)F)cc3)=NO2)o1 (centres undefined) | -5.0 | -2.7 | 7.31µM* | 11.6µM* | 2.6% | -7.1%
O=c1c2ccccc2nc(-c2ccco2)n1Cc1ccccc1 | 4.9 | -11.1 | ? | ? | nt | 5.1%
O=C(CN1CCN(S(=O)(=O)N2CCCCC2)CC1)Nc1ccc(Cl)c(Cl)c1 | 7.4 | -76.7* | 23.1µM* | ? | ? | nt
COc1ccc(C(=O)NN(C)c2nc(-c3ccccc3)nnc2C(F)(F)F)cc1 | 5.7 | -5.2 | 16.4µM* | ? | -19.1% | -7.9%
